From PubChem BioAssay (NCATS)
Records with an inconclusive call do not appear. Active and inactive are the calls of the source. Calls follow the shape of the dose curve; as a rule, active = well fitted cell-killing curve with a large enough effect; inconclusive = small, poorly fitted or top-dose-only effect; inactive = flat fitted curve, though single readings scatter.

experiment: Quantitative highthroughput screen to assess conditional lethalithy of P12 Ichikawa cells grown in Human Plasma-Like Medium with dialyzed fetal bovine serum (HPLM+ds) (AID 1963879); conditions: ATP luminescence, 48 h; Potency: viability; series mostly up to 45.8 µM; viability: at the top concentration; also: nearly all actives have a fitted effect of over 35% in size
Excerpt: Assay Provider: Jason Cantor Ph.D.
Department of Biochemistry
University of Wisconsin-Madison, Madison, WI, USA
Chemical screening studies have identified drug sensitivities across hundreds of cancer cell lines but most putative therapeutics fail to translate. Discovery and development of drug candidates in models that more accurately reflect nutrient levels in human blood is a major challenge. Here we performed high-throughput screens in conventional versus Human Plasma-Like Medium (HPLM) to identify compounds that were "missed" when screening using the artificial culture condition. Sets of conditional anticancer compounds spanned phases of clinical development and included non-oncology drugs were assessed. […] We also traced conditional phenotypes for several chemotherapeutics to availability of HPLM-specific metabolites and confirmed others for compounds whose reported targets are encoded by nonessential genes. Our findings establish generalizable strategies for exploiting conditional lethality in HPLM to reveal therapeutic candidates and mechanisms of action in cancer cells.
Described herein are the results of each viability screens against three cell lines: NOMO1 (an acute myeloid leukemia cell line); P12-Ichikawa (a T-cell acute lymphoblastic leukemia); and SEM (a B-cell ALL). Each assay was screened using 3 different cell culture media: homemade human plasma-Like medium with 10% dialyzed fetal bovine serum (HPLM+ds); RPMI1640 with 10% untreated FBS and 5mM glucose (RPMI+s); and RPMI1640 with 10% dialyzed fetal bovine serum and 5 mM glucose (RPMI+ds).
PROTOCOL TABLE (as described by Inglese J, Shamu CE and Guy RK. 2007)
SEQUENCE No. (e.g., 1, 2, 3, etc.); […] (e.g., Cells, Incubation, Reagent, etc.); VALUE and DESCRIPTION.
1; Cells; 5 uL; white, solid bottom 1536-well Greiner assay plate.
2; Compounds; 23 nL; Kalypsis pin tool (Wako USA) equipped with a 1536-well pin head to transfer to the assay plates.
3; Incubation; 48 hours; 37C incubation.
4; Reagent; 3 uL; CellTiter Glo (Promega).
5; Incubation; 5 min, room temperature
6; Detection; Luminescence, Viewlux PerkinElmer.
NOTES (numbers refer to Sequence numbers above)
1. Briefly, 5 ul of cell reagent was dispensed using a Multidrop Combi Dispenser. The NOMO1 and SEM cells were plated at 500 cells/well and the P12-Ichikawa line at 1000 cells/well.
2. After seeding the cells, 23 nL of MIPE 4.1 library compounds (in DMSO) were added to each plate using a Kalypsys 1536 Pintool dispenser. Bortezomib at final concentration of […] and DMSO were added to each plate as positive and negative controls respectively. For each screen, MIPE 4.1 compounds were added over an eleven-point concentration range […] in 3-fold dilutions.
3. Each plate was covered with a stainless steel gasketed lid to prevent evaporation and incubated for 48 hour at 37C, 95% relative humidity, and 5% CO2.
4-5. Three microliter CellTilter-GloTM luminescent substrate mix (Promega) reagent was added to the assay plate and incubated at room temperature for 5 min.
6. The luminescence signal was measured using a ViewLux (PerkinElmer) multiplate reader with a 2 second exposure time per plate. Data for each compound were normalized as percent viability such that measurements for DMSO and the empty well controls in each plate were defined as 100% and 0%, respectively.
Potency is read from the fitted curve at half-maximal effect.

Structure (SMILES) | Potency | viability
Cc1ccccc1-n1c(Cn2ncc3c(N)ncnc32)nc2cccc(C)c2c1=O | 2.96 µM (active) | –
CC1=C2C[C@@H]3[C@@H](CC=C4C[C@@H](O)CC[C@@]43C)[C@@H]2CC[C@]12O[C@H]1C[C@H](C)CN[C@H]1[C@H]2C | – | 94.6% (inactive)
CNCC(O)c1ccc(O)cc1 (stereo not given) | – | 100% (inactive)
O=C(O)C(=O)c1cn(Cc2ccccc2)c2ccc(-c3ccc(OC(F)(F)F)cc3)cc12 | – | 96.6% (inactive)
O=C(N[C@H]1CN2CCC1CC2)c1ccc(Cl)cc1 | – | 91.4% (inactive)
Cn1c(CCCC(=O)O)nc2cc(N(CCCl)CCCl)ccc21 | – | 91.6% (inactive)
O=C(Oc1ccc([N+](=O)[O-])cc1)N1CCN(Cc2cccc(Oc3ccccc3)c2)CC1 | – | 96.5% (inactive)
O=c1[nH]c2ccccc2n1CCCN1CCC(n2c(=O)[nH]c3cc(Cl)ccc32)CC1 | – | 97.4% (inactive)
C[C@H]([C@H](O)CCC(C)(C)O)[C@H]1CC[C@@]2(O)C3=CC(=O)[C@@H]4C[C@@H](O)[C@@H](O)C[C@]4(C)[C@@H]3CC[C@]12C | – | 102% (inactive)
CCCC[N+]1(C)[C@H]2CC(OC(=O)[C@H](CO)c3ccccc3)C[C@H]1[C@H]1O[C@H]12 (stereo not given in full) | – | 103% (inactive)
CC[C@@H]1[C@@H](C)O[C@@](O)([C@@H](C)[C@H](O)[C@H](C)[C@H]2OC(=O)C=CC=C[C@@H](C)[C@@H]([C@@H](C)[C@@H](O)[C@H](C)[C@@]3(O)C[C@H](O[C@H]4C[C@H](O)[C@H](O)[C@H](C)O4)[C@H](CC)[C@@H](C)O3)OC(=O)C=CC=C[C@@H]2C)C[C@H]1O[C@H]1C[C@H](O)[C@H](O)[C@H](C)O1 | 2.96 µM (active) | –
COc1ccc(CC2NCCc3cc(OC)c(OC)cc32)cc1OC (stereo not given) | – | 101% (inactive)
CC(NC(C)(C)C)C(=O)c1cccc(Cl)c1 (stereo not given) | – | 98.1% (inactive)
C[C@@H]1[C@@H](CC(C[C@H]2O[C@@H]3O[C@]4(C)CC[C@@H]5[C@H](C)CC[C@@H]([C@H]2C)[C@@]35OO4)C[S+](=O)([O-])c2ccc(COC(=O)N(C)C)cc2)O[C@@H]2O[C@]3(C)CC[C@H]4[C@H](C)CC[C@@H]1[C@@]24OO3 (stereo not given in full) | 3.32 µM (active) | –
CCN1C[C@]2(OC(=O)c3ccccc3NC(C)=O)CC[C@H](OC)[C@@]34[C@H]5CC6[C@@H](OC)C[C@](O)(C(C[C@@H]23)[C@@H]14)[C@@]5(O)[C@@H]6OC | – | 98.5% (inactive)
NC1CC1c1ccccc1 (stereo not given) | – | 100% (inactive)
Cc1[nH]nc2ccc(-c3cncc(OC[C@@H](N)Cc4c[nH]c5ccccc45)c3)cc12 | 1.66 µM (active) | –
COC1=C[C@@H]2[C@@H]3Cc4ccc(OC)c(O)c4[C@]2(CCN3C)CC1=O | – | 94.2% (inactive)
C=C(C)[C@H]1Cc2c(ccc3c2O[C@@H]2COc4cc(OC)c(OC)cc4[C@@H]2C3=O)O1 | 3.72 µM (active) | –
CC[C@H]1C=CC=CC[C@@H](C)[C@H](O)[C@@](C)(O)C(=O)[C@@H](C)[C@H](O)[C@@H](C)C(=O)[C@@H](C)[C@H](O)[C@@H](C)C=CC(=O)O[C@@H]2[C@@H](C)[C@H](CC1)O[C@]1(CC[C@H](C)[C@H](C[C@@H](C)O)O1)[C@H]2C | 11.8 µM (active) | –

Structure (SMILES) | Potency | viability
Cc1cc(SCc2sc(-c3ccc(C(F)(F)F)c(F)c3)nc2C)ccc1OCC(=O)O | – | 96.2% (inactive)
Oc1ccc2c3c1O[C@H]1c4[nH]c5c(c4C[C@@]4(O)[C@@H](C2)N(CC2CC2)CC[C@]314)C[C@@]1(O)[C@H]2Cc3ccc(O)c4c3[C@@]1(CCN2CC1CC1)[C@H]5O4 | – | 99.6% (inactive)
O=S(=O)(F)Cc1ccccc1 | – | 64% (inactive)
O=c1[nH]c2ccccc2n1C1CCN(Cc2ccc(-c3[nH]c4cc5ncnc5cc4nc3-c3ccccc3)cc2)CC1 | – | 99.7% (inactive)
CC1=C(O)C(=O)C=C2C1=CC=C1[C@@]2(C)CC[C@@]2(C)[C@@H]3C[C@](C)(C(=O)O)CC[C@]3(C)CC[C@]12C | 5.9 µM (active) | –
C[C@H]1CCCC=CC2C[C@H](O)C[C@@H]2[C@H](O)C=CC(=O)O1 (stereo not given in full) | 0.0372 µM (active) | –
CC(C)[C@]12O[C@@H]1[C@@H]1O[C@]13[C@]1(O[C@H]1C[C@@H]1C4=C(CC[C@@]13C)C(=O)OC4)[C@H]2O | 0.0012 µM (active) | –
C[C@](O)(COc1ccc(C#N)cc1)C(=O)Nc1ccc(C#N)c(C(F)(F)F)c1 | – | 103% (inactive)
CCCCCC[C@H]1C(=O)O[C@H](C)[C@H](NC(=O)c2cccc(NC=O)c2O)C(=O)O[C@@H](C)[C@@H]1OC(=O)CC(C)C | 1.66 µM (active) | –
O=[N+]([O-])c1ncc[nH]1 | – | 99.5% (inactive)
CC(=O)N(C)c1cccc(-c2ccnc3c(C(=O)c4cccs4)cnn23)c1 | – | 94.7% (inactive)
C[C@@]12OC(=O)[C@]1([C@@H](O)[C@@H]1C=CCCC1)NC(=O)[C@H]2CCCl | 0.235 µM (active) | –
CC[C@@H](C(N)=O)N1CCCC1=O | – | 99.8% (inactive)
CC(C)(C)c1cc(C=C(C#N)C#N)cc(Br)c1O | – | 90.6% (inactive)
O=C1CCC[C@@H]2[C@H]3CCCN4CCC[C@@H](CN12)[C@@H]34 | – | 97.3% (inactive)
CC(C)N(CCNC(=O)CN1CCCC1=O)C(C)C | – | 96.7% (inactive)
c1cc2c(cc1[C@H]1OC[C@H]3[C@H]1CO[C@H]3c1ccc3c(c1)OCO3)OCO2 | – | 96.9% (inactive)
CN[C@@H]1Cc2cccc3[nH]c(=O)n(c23)C1 | – | 101% (inactive)
CN1C(=O)COc2c(C(=O)NC3CN4CCC3CC4)cc(Cl)cc21 (stereo not given) | – | 112% (inactive)
C[C@@H]1[C@H](O)[C@@H](C)C=CC=CCCC=CC=CC=CC=C[C@H](O[C@H]2O[C@@H](C)[C@H](O)[C@@H](N)[C@@H]2O)CC2O[C@](O)(C[C@@H](O)[C@H](O)CC[C@@H](O)C[C@@H](O)C[C@@H](O)CC(=O)O[C@H]1C)C[C@H](O)[C@H]2C(=O)O | – | 101% (inactive)
